# In the supplement of paper PMC13380429:
# A number with no mark means an inactive call.
# System: Vero E6 infected with SARS-CoV-2
# Assay: inhibition of SARS-CoV-2 cytopathic effect; higher = more antiviral protection, active = above 15
# Conditions: 48 h
Compound,inhibition of SARS-CoV-2 cytopathic effect (1 nM),inhibition of SARS-CoV-2 cytopathic effect (8.33 nM),inhibition of SARS-CoV-2 cytopathic effect (100 nM),inhibition of SARS-CoV-2 cytopathic effect (833.33 nM),inhibition of SARS-CoV-2 cytopathic effect (10000 nM)
O=C1NC(=O)C(c2ccccc2[N+](=O)[O-])=C1Nc1ccc(O)c(Cl)c1,-2.14%,-1.36%,-2.09%,1.29%,6.31%
CCOC(=O)c1ccccc1OC(N)=O [ethyl-2-(carbamoyloxy)benzoate],-8.28%,-7.77%,-4.5%,-2.39%,-3.35%
CC(C)[C@H](C(=O)Nc1ccc(C(=O)NO)cc1)c1ccccc1,3.84%,0.31%,-0.75%,1.02%,0.89%
CC[C@H](C)C(=O)O[C@H]1C[C@H](O)C=C2C=C[C@H](C)[C@H](CC[C@@H](O)C[C@@H](O)CC(=O)O)[C@H]21,0.27%,3.73%,2.53%,6.3%,1.69%
CC(=O)OCC(=O)[C@@]1(O)CC[C@H]2[C@@H]3CCC4=CC(=O)CC[C@]4(C)[C@H]3[C@@H](O)C[C@@]21C [hydrocortisone-acetate],-3.27%,-0.84%,0.23%,-1.92%,-0.4%
CCCc1cc(=O)[nH]c(=S)[nH]1 [propylthiouracil],3.65%,-8.68%,2.66%,2.01%,-1.99%
c1ccc(-c2nn3c(c2-c2ccnc4cc(OCCN5CCOCC5)ccc24)CCC3)nc1,-0.68%,0.41%,1.87%,-0.96%,0.94%
Cc1cc(C)nc(SCC(=O)Nc2ncc(Cc3cccc4ccccc34)s2)n1,0.9%,-1.68%,1.78%,0.63%,2.48%
NCCc1cc[nH]n1 [betazole],0.58%,1.07%,2.63%,0.04%,0.97%
COC[C@H]1OC(=O)c2coc3c2[C@@]1(C)C1=C(C3=O)[C@@H]2CCC(=O)[C@@]2(C)C[C@H]1OC(C)=O [wortmannin],-3.55%,-1.71%,-2.28%,-4.43%,-2.83%
Cc1nnsc1C(=O)Nc1ccc(-n2nc(C(F)(F)F)cc2C(F)(F)F)cc1,-4.22%,2.91%,0.56%,-0.23%,-10.5%
C[C@H]1C[C@@H]2[C@H]([C@@H](O)C[C@@]3(C)[C@H]2CC[C@]3(O)C(=O)CO)[C@@]2(C)C=CC(=O)C=C12 [methylprednisolone],0.61%,3.49%,-1.8%,0.94%,0.36%
Cc1c(C)c2c(c(C)c1O)CCC(C)(C)O2,0.77%,-0.34%,2.33%,4.37%,-5.56%
NC(=O)N1CCC(CC(=O)N2CCC([C@H]3c4ncc(Br)cc4CCc4cc(Cl)cc(Br)c43)CC2)CC1 [lonafarnib],-0.44%,0.33%,1.55%,11.2%,12.3%
COc1ccc(C2(CNC(=O)c3ccc(NC(=O)c4ccco4)cc3)CCOCC2)cc1,1.26%,1.21%,-2.16%,-1.65%,-2.44%
Clc1ccccc1CNC[C@H]1CC[C@H](CNCc2ccccc2Cl)CC1,-1.74%,-2.28%,-1.13%,-3.17%,16.4% (active)
CC(C)(C)c1ccc(C(O)CCCN2CCC(C(O)(c3ccccc3)c3ccccc3)CC2)cc1 (stereo not given) [terfenadine],1.94%,-2.95%,-0.52%,-3.56%,-21.1%
CCCCOc1cc(C(=O)OCCN(CC)CC)ccc1N [oxybuprocaine],0.54%,0.93%,5.2%,3.06%,-0.68%
